The structures appear in SMILES notation. Compounds without any hit were thinned out: in the full panel of roughly 83,000, 20% have a hit.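 Activity criterion: percent growth below 10, measured after cells in 96-well plates were exposed to a single compound concentration for 48 hours.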 Values without a mark were called inactive. Activity calls are given as the source filed them.

Among the test systems are SR leukemia; RPMI-8226 leukemia; OVCAR-8 ovarian; OVCAR-5 ovarian; OVCAR-4 ovarian; SK-OV-3 ovarian; IGROV1 ovarian; OVCAR-3 ovarian; HS 578T breast; NCI/ADR-RES ovarian.
What all share (assay): NCI-60 one-dose screen, 48 h (100 = growth as untreated, 0 = no growth, -100 = all killed)
Holding throughout (conditions): 10 µM unless noted

For the compound `O=c1[nH]c(-c2ccccc2)nc(CN2CCCCC2)c1O`, the growth was 85.1% in the experiment on SR leukemia; 97.6% with RPMI-8226 leukemia; 107% in the experiment on OVCAR-8 ovarian; 110% with OVCAR-5 ovarian; 110% in the experiment with OVCAR-4 ovarian; 114% with SK-OV-3 ovarian. The growth is 128% in the experiment on IGROV1 ovarian, 110% in the experiment on OVCAR-3 ovarian, 104% with HS 578T breast and 100% with NCI/ADR-RES ovarian.

Take `S=c1[nH]nc(-c2cc3ccc2CCc2ccc(cc2)CC3)n1C1CC1`: the growth with SR leukemia is 109%; in the experiment on RPMI-8226 leukemia, 106%; in the experiment on OVCAR-8 ovarian it was 107%; in the experiment on OVCAR-5 ovarian it was 99.1%; in the experiment on OVCAR-4 ovarian, 89.4%; with SK-OV-3 ovarian, 113%. Moreover, the growth in the experiment on IGROV1 ovarian is 101%; in the experiment with OVCAR-3 ovarian it was 108%; in the experiment on HS 578T breast, 101%; in the experiment on NCI/ADR-RES ovarian it was 103%.

For `COc1ccc(S(=O)(=O)Nc2cc(/C=C\c3cc(OC)c(OC)c(OC)c3)cc(OC)c2OC)cc1`, the growth in the experiment with SR leukemia was 9.7% (active); with RPMI-8226 leukemia, 10.2%; with OVCAR-8 ovarian, 7.61% (active); with OVCAR-5 ovarian, 46.8%; in the experiment on OVCAR-4 ovarian, 55.7%; in the experiment on SK-OV-3 ovarian it was 20.6%. The growth was 19.9% in the experiment with IGROV1 ovarian, 3.36% (active) with OVCAR-3 ovarian, 21.1% in the experiment with HS 578T breast and 11.3% in the experiment on NCI/ADR-RES ovarian.

With `CC(C)(C)OC(=O)NC(CSCc1ccccc1)C(=O)ON1C(=O)CCC1=O` (stereo not given), the growth with SR leukemia is 78.4%; in the experiment on RPMI-8226 leukemia, 97.5%; in the experiment with OVCAR-8 ovarian, 104%; with OVCAR-5 ovarian, 106%; in the experiment on OVCAR-4 ovarian it was 121%; with SK-OV-3 ovarian it was 104%. In addition, the growth in the experiment on IGROV1 ovarian was 114%; in the experiment with OVCAR-3 ovarian, 107%; in the experiment with HS 578T breast, 115%; with NCI/ADR-RES ovarian, 103%.

Consider `S=C1CC(=S)NC(=S)N1`, for which the growth in the experiment with SR leukemia is 109%; with RPMI-8226 leukemia, 122%; with OVCAR-8 ovarian it was 104%; in the experiment with OVCAR-5 ovarian, 110%; in the experiment on OVCAR-4 ovarian, 99%; with SK-OV-3 ovarian, 111%. Further, the growth with IGROV1 ovarian is 96.7%; in the experiment on OVCAR-3 ovarian, 116%; in the experiment on HS 578T breast it was 101%; with NCI/ADR-RES ovarian, 105%.

Take `O=C(CN1CCN(c2cc3c(cc2F)c(=O)c(C(=O)N/N=C/c2ccccc2O)cn3C2CC2)CC1)N/N=C\c1ccccc1O`: the growth in the experiment on SR leukemia was 14.6%; in the experiment with RPMI-8226 leukemia, 25.4%; with OVCAR-8 ovarian, 25.8%; in the experiment on OVCAR-5 ovarian, 39%; in the experiment on OVCAR-4 ovarian it was 19.8%; in the experiment with SK-OV-3 ovarian, 34.5%. The growth in the experiment with IGROV1 ovarian was 21.5%; with OVCAR-3 ovarian, 30.7%; in the experiment with HS 578T breast it was 57.4%; in the experiment on NCI/ADR-RES ovarian, 23.6%.

As to `c1ccc(-c2cn(-c3ccccc3)c(-c3ccccc3)n2)cc1`, the growth was -29.7% (active) with SR leukemia; -58.9% (active) with RPMI-8226 leukemia; 21.1% with OVCAR-8 ovarian; 83.4% with OVCAR-5 ovarian; 88.7% with OVCAR-4 ovarian; 97.1% in the experiment on SK-OV-3 ovarian. Moreover, the growth with IGROV1 ovarian is 4.72% (active); with OVCAR-3 ovarian, 13.4%; in the experiment with HS 578T breast, 87.1%; with NCI/ADR-RES ovarian, 92.4%.

In the case of `O=C1C2(c3ccccc3)C(c3ccccc3)=C(c3ccccc3)C1(c1ccccc1)C1CC=CC12` (stereo not given), the growth in the experiment on SR leukemia is 101%; in the experiment with RPMI-8226 leukemia it was 50.2%; with OVCAR-8 ovarian it was 87.5%; in the experiment on OVCAR-5 ovarian it was 97.9%; with OVCAR-4 ovarian, 69.5%; with SK-OV-3 ovarian, 96.3%. Moreover, the growth in the experiment on IGROV1 ovarian was 86.9%; with OVCAR-3 ovarian, 89.5%; in the experiment on HS 578T breast it was 106%; with NCI/ADR-RES ovarian, 90.3%.

Take `CN(C)CCCC(C#N)c1ccccc1` (stereo not given): the growth in the experiment on SR leukemia was 96.2%; in the experiment on RPMI-8226 leukemia, 108%; with OVCAR-8 ovarian it was 112%; in the experiment on OVCAR-5 ovarian, 117%; with OVCAR-4 ovarian, 113%; in the experiment with SK-OV-3 ovarian it was 107%. Besides, the growth is 132% with IGROV1 ovarian, 117% in the experiment on OVCAR-3 ovarian, 121% in the experiment with HS 578T breast and 108% in the experiment on NCI/ADR-RES ovarian.

Take `CC1CCC(C)N(C)C1` (stereo not given): the growth is 88.1% in the experiment on SR leukemia; 89.7% in the experiment on RPMI-8226 leukemia; 105% in the experiment on OVCAR-8 ovarian; 106% with OVCAR-5 ovarian; 107% in the experiment on OVCAR-4 ovarian; 102% in the experiment on SK-OV-3 ovarian. The growth in the experiment with IGROV1 ovarian is 106%; in the experiment on OVCAR-3 ovarian, 112%; in the experiment with HS 578T breast it was 108%; in the experiment with NCI/ADR-RES ovarian it was 107%.

`O=C(O)COc1ccc(-c2cssc2=S)cc1`: the growth is 54.8% in the experiment on SR leukemia; 113% with RPMI-8226 leukemia; 101% in the experiment on OVCAR-8 ovarian; 98.7% with OVCAR-5 ovarian; 103% with OVCAR-4 ovarian; 108% in the experiment with SK-OV-3 ovarian. In addition, the growth with IGROV1 ovarian was 112%; with OVCAR-3 ovarian, 122%; with HS 578T breast it was 105%; with NCI/ADR-RES ovarian it was 108%.

In the case of `COc1cc(/C=C/C(=O)/C=C/c2cc(OC)c3c(c2)OCO3)cc2c1OCO2`, the growth is 33.6% with SR leukemia; -10.5% (active) in the experiment with RPMI-8226 leukemia; 95.4% in the experiment with OVCAR-8 ovarian; 107% with OVCAR-5 ovarian; 104% in the experiment on OVCAR-4 ovarian; 86.6% in the experiment on SK-OV-3 ovarian. Also, the growth in the experiment with IGROV1 ovarian was 90.3%; in the experiment on OVCAR-3 ovarian it was 34.6%; in the experiment on HS 578T breast, 103%; in the experiment with NCI/ADR-RES ovarian it was 91.2%.

As for `Nc1nc(Nc2cc(Cl)cc(Cl)c2)nn1S(=O)(=O)c1ccc2ccccc2c1`, the growth is 46.3% in the experiment with SR leukemia; 66.5% in the experiment on RPMI-8226 leukemia; 40.6% in the experiment on OVCAR-8 ovarian; 68.3% in the experiment with OVCAR-5 ovarian; 72.5% in the experiment on OVCAR-4 ovarian; 59.5% with SK-OV-3 ovarian. Also, the growth was 20.3% with IGROV1 ovarian, 60.1% with OVCAR-3 ovarian, 40.5% in the experiment with HS 578T breast and 37.1% with NCI/ADR-RES ovarian.

Consider `CCOC(=O)c1ccc2c(c1)c1c(C)c3cccnc3c(C)c1n2C`, for which the growth with SR leukemia was 16.1%; with RPMI-8226 leukemia it was 62.8%; in the experiment with OVCAR-8 ovarian, 46.2%; with OVCAR-5 ovarian, 69.3%; with OVCAR-4 ovarian it was 62.7%; with SK-OV-3 ovarian, 84.1%. Also, the growth in the experiment with IGROV1 ovarian was 24.1%; with OVCAR-3 ovarian it was 69.8%; in the experiment with HS 578T breast, 85.2%; with NCI/ADR-RES ovarian it was 48.4%.

Source of the values: PubChem BioAssay (NCI).
